Data: PubChem BioAssay (NCATS)
Records with an inconclusive call do not appear. Unmarked numbers belong to inactive results. Calls come from the whole dose curve; as a rule, active = well fitted cell-killing curve with a large enough effect; inconclusive = small, poorly fitted or top-dose-only effect; inactive = flat fitted curve, though single readings scatter.

Assay: Cell Viability - LYMP2-016 (AID 984); note: nearly all actives have a fitted effect of over 55% in size
Settings: LYMP2-016 lymphoblastoid cell viability, qHTS; series mostly up to 92.2 µM; activity change, negative = cytotoxicity: at the top concentration
From the text: NIH Chemical Genomics Center [NCGC]
NIH Molecular Libraries Screening Centers Network [MLSCN]
National Institutes of Environmental Health Sciences [NIEHS]
National Toxicology Program [NTP]
We have developed a 1536-well cell-based assay for quantitative high throughput screening (qHTS) against a number of cell lines to determine in vitro cytotoxicity of small molecules. This particular assay uses a human lymphoblastoid cell line (LYMP2-016) purchased from Coriell Institute for Medical Research.
NCGC Assay Protocol Summary:
The CellTiter-Glo luminescent cell viability assay (Promega) is a homogeneous method to measure the number of viable cells in culture. The end point readout of this assay is based on quantitation of intracellular ATP, an indicator of metabolic activity, using the luciferase reaction. Luciferase catalyzes the oxidation of beetle Luciferin to oxyluciferin and light in the presence of ATP. The luminescent signal is proportional to amount of ATP present.
Using the CellTiter-Glo luminescent cell viability assay, the amount of cellular ATP was measured in the lymphoblastoid cell line with complete culture medium following compound treatment for 24 hours. The assay was performed in opaque white Kalypsys 1536-well plates. In the screen, tetraoctylammonium bromide was used as positive control. Library compounds were measured for their ability to cause acute toxicity in the cell line, as reflected by a decrease in intracellular ATP levels, in a concentration-dependent manner. […] AC50 values were determined from concentration-response data modeled with the standard Hill equation.
qHTS protocol for CellTiter Glo lymphoblastoid cellular assay
[Step] [Parameter] [Value] [Description]
1. Reagent; 5 uL; 2500 lymphoblastoid cells/well
2. Time; 5 hr; 37 C incubation
4. Controls; 23 nL; Tetraoctylammonium bromide 6.4pM to 92 uM
5. Time; 24 hr; 37 C incubation
6. Reagent; 5 uL; CellTiter Glo reagent
7. Time; 30 min; Room Temperature
8. Detection; Luminescence; Viewlux plate reader
Keywords: cell viability, cytotoxicity, lymphoblastoid cell line, luminescence, NTPHTS, NTPHTS_NCGC, NIEHS, DSSTox, MLSMR, MLSCN, NIH Roadmap, qHTS, NCGC
% is set by controls: 0 for no effect and ±100 for the full control effect.

Point of comparison: Cc1ccc2c(C)cccc2c1, “activity change, negative = cytotoxicity” value -6.72%. Against it:
- Cc1ccc2c(c1N)C(=O)c1ccccc1C2=O — lower, -25.9%
- Clc1ccc(C(c2ccccc2Cl)C(Cl)(Cl)Cl)cc1 (stereo not given) — lower, -12.6%
- CCCBr — higher, -0.768%
- Cc1cnc[nH]1 — higher, 4.03%
- C=C(C)CCl — higher, -0.839%
- N#C/C(N)=C(/N)C#N — higher, 6.55%
- CCNCC — higher, -5.68%
- O=[N+]([O-])CCO — higher, 2.08%
- CCCN(CCC)c1c([N+](=O)[O-])cc(C(F)(F)F)cc1[N+](=O)[O-] — higher, -3.77%
- CC(Cl)CCl (stereo not given) — higher, -1.51%
- CC(C)OS(C)(=O)=O — lower, -13.6%
- Oc1c(Cl)cccc1Cl — higher, -4.47%
- O=C(Cl)c1ccccc1F — higher, -1.56%
- Cl/C=C/Cl — higher, -3.79%
- CCCCOCC1CO1 (stereo not given) — lower, -13.1%
- Nc1ccc(-c2ccccc2)cc1 — higher, -1.22%
- Cc1cc(C)cc(OP(=O)(Oc2cc(C)cc(C)c2)Oc2cc(C)cc(C)c2)c1 — lower, -8.81%
- O=c1ccc(=O)[nH][nH]1 — higher, -5.81%
- Nc1ccc(Cl)c(Cl)c1 — higher, -3.87%
- CCBr — higher, -5.95%
- CCSC(=O)N1CCCCCC1 — lower, -8.1%
- Cc1ccc(N=C=O)cc1N=C=O — higher, -3.05%
- CN(C)N=O — higher, 2.94%
- Cc1ccc(OP(=O)(Oc2ccc(C)cc2)Oc2ccc(C)cc2)cc1 — higher, 0.174%
- CCCCC#N — higher, -0.732%
- CN(C)C(=O)Nc1cccc(C(F)(F)F)c1 — higher, 0.577%
- Nc1ccc(Cc2ccc(N)cc2)cc1 — lower, -12.6%
- C/C=C/CC#N — higher, -2.08%
- CCC(Cl)[N+](=O)[O-] (stereo not given) — lower, -9.22%
- O=Cc1ccc2c(c1)OCO2 — higher, -3.46%
- C=C(Cl)CCl — higher, -3.06%
- [O-][Cl+2]([O-])O — higher, -5.69%
- O=C(O)CBr — higher, -0.469%
- CCCCCOC(=O)c1ccccc1C(=O)OCCCCC — higher, -5.17%
- CCOP(=O)(OCC)OCC — lower, -10.7%
- c1ccc(Nc2ccc(Nc3ccccc3)cc2)cc1 — lower, -18.7%
- Nc1c(Cl)cc([N+](=O)[O-])cc1Cl — lower, -11.5%
- Clc1ccc(C(Cl)(Cl)Cl)cc1Cl — higher, -4.05%
- ClCC(Cl)CCl — higher, -2.35%
